Source: PubChem BioAssay (NCI)
Compounds without any hit were thinned out: in the full panel of roughly 79,000, 15% have a hit. The source made the active and inactive calls. Rule as the data show it: active = growth inhibition above about 70%; inactive = the rest.

Columns and labels:
[1] = NCI Yeast Anticancer Drug Screen. Data for the rad50 strain (AID 155);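 also: 0% = growth of vehicle-only cultures of the same strain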; settings: S. cerevisiae rad50 strain growth inhibition; at 50.0 µM; stronger effect = higher value
How it was run: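 Yeast carrying a defined DNA repair defect were exposed to test compounds, and growth was compared with vehicle-treated controls to give percent inhibition.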

[2] = NCI Yeast Anticancer Drug Screen. Data for the mec2-1 strain (AID 157); settings: S. cerevisiae mec2-1 strain, at 50.0 µM, stronger effect = higher value
How it was run: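 Vehicle-treated cultures served as reference for growth inhibition of compound-exposed mec2-1 yeast.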

[3] = NCI Yeast Anticancer Drug Screen. Data for the sgs1 mgt1 strain (AID 161);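 also: 0% = growth of cultures given vehicle only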; settings: S. cerevisiae sgs1 mgt1 strain, at 50.0 µM, stronger effect = higher value
How it was run: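 Mutant yeast exposed to compound; growth scored against vehicle-only wells.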

[4] = NCI Yeast Anticancer Drug Screen. Data for the cln2 rad14 strain (AID 165);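 also: 0% = growth equal to vehicle treated cultures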; settings: S. cerevisiae cln2 rad14 strain, at 50.0 µM, stronger effect = higher value
How it was run: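 Each compound was tested on cln2 rad14 yeast. Inhibition of growth was calculated against vehicle-exposed controls.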

[5] = NCI Yeast Anticancer Drug Screen. Data for the bub3 strain (AID 167); settings: S. cerevisiae bub3 mutant strain, at 50.0 µM, stronger effect = higher value
How it was run: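 Compounds were applied to a genetically altered yeast strain carrying a cell-cycle control defect. Growth inhibition was scored against vehicle-treated controls.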

[6] = NCI Yeast Anticancer Drug Screen. Data for the mlh1 rad18 strain (AID 175); settings: S. cerevisiae mlh1 rad18 strain growth inhibition; at 50.0 µM; stronger effect = higher value
How it was run: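 Vehicle-treated cultures served as the reference for growth inhibition in a yeast strain carrying DNA damage repair alterations exposed to each compound.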

Measured: growth inhibition

CSc1ccc(NC(=O)Nc2ccccc2C(F)(F)F)cc1
inactive: [1] 2.05% | [2] -3.25% | [3] 18.4% | [4] -9.85% | [5] 34.5% | [6] 27%

O=C(O)CNc1ccc([N+](=O)[O-])cc1C(=O)O
inactive: [1] -1.25% | [2] -1% | [3] 2.75% | [4] 7.4% | [5] -6.7% | [6] -5.95%

CCC/C=N/Nc1ccc([N+](=O)[O-])cc1[N+](=O)[O-]
inactive: [1] -11.3% | [2] -9.95% | [3] 0.3% | [4] -12.5% | [5] 0.9% | [6] -16.1%

CCN(CC)CCCNC(Cc1ccccc1)c1ccc(OC)cc1 (stereo not drawn)
inactive: [1] -1.85% | [2] -7.45% | [3] -4.05% | [4] 9.05% | [5] -17.6% | [6] -19.8%

N=c1c2ccccc2nc2oc3ccccc3n12
inactive: [1] 48.8% | [2] 12% | [3] 7.7% | [4] 13.2% | [5] 24.9% | [6] 6.5%

COc1ccc(N2C(=O)C(=O)C3(CCCCC3)C2=O)c2ccccc12
inactive: [1] -6.15% | [2] -25.7% | [3] -16% | [4] 10.8% | [5] 1.05% | [6] 0.3%

C=C1CC(OC(=O)c2ccc([N+](=O)[O-])cc2)C1
inactive: [1] 1.5% | [2] -16.6% | [3] -16.5% | [4] -8.65% | [5] 3.7% | [6] -8.5%

CCN(CC)Cc1cc(N=Nc2ccc(-c3ccc(N)c(OC)c3)cc2OC)c2ccccc2c1O
inactive: [1] 18.7% | [2] 4.35% | [3] 18.6% | [4] 19.8% | [5] -4.8% | [6] 27.4%

CC(C)C(=O)/C=C/c1ccc(Cl)c(Cl)c1
inactive: [1] 41.2% | [2] 28.2% | [3] 26.4% | [4] -1.85% | [5] 18.9% | [6] 26.8%

C/C=C/C1OCC(C)([N+](=O)[O-])CO1 (stereo not drawn)
inactive: [1] 23.5% | [2] 10.1% | [3] 19.4% | [4] 12.5% | [5] -1.35% | [6] 31.1%

Cc1cccc[n+]1CCC(N)=O
inactive: [1] -6.55% | [2] -26.8% | [3] -1.85% | [4] 5.5% | [5] -15.8% | [6] -6.25%

O=C1c2ccccc2CCC12OC2c1ccccn1 (stereo not drawn)
active: [2] 78.5% | [5] 89.9% | [6] 84.2%
inactive: [1] 67.8% | [3] 55% | [4] -6%

CCN(CC)Cc1ccc([NH-])c([NH-])c1.CCN(CC)Cc1ccc([NH-])c([NH-])c1.[Cl][Pt+2][Cl].[Cl][Pt+2][Cl].[Cl][Pt+2][Cl]
inactive: [1] 27.4% | [2] 36.6% | [3] 35.6% | [4] 25.6% | [5] 29.2% | [6] 48.5%

O=C(OC1(c2nccc3ccccc23)CCCN(Cc2ccccc2)C1)c1ccccc1 (stereo not drawn)
inactive: [1] 28.9% | [2] 11.8% | [3] 15.9% | [4] 14.2% | [5] -1.4% | [6] 24.1%

Nc1cc(S(=O)(=O)O)cc2cccc(S(=O)(=O)O)c12
inactive: [1] 7% | [2] -7.7% | [3] 0.35% | [4] -20.6% | [5] 25.2% | [6] 30.8%

CCN(CC)C(=O)CCC(=O)O
inactive: [1] 0.4% | [2] -13.3% | [3] -14.7% | [4] 3.3% | [5] 0.55% | [6] 24.7%

CNC(=O)Nc1cc2c3c(c1)CCCN3CCC2
inactive: [1] -16.8% | [2] -36.6% | [3] -9.45% | [4] -15.8% | [5] -9.55% | [6] -8.3%

CCCC(C(=O)O)(c1ccccc1)c1ccccc1
inactive: [1] 11.3% | [2] 0.55% | [3] 5.45% | [4] -24.9% | [5] 7.5% | [6] 1.8%

S=C(NNC1=NCCN1)Nc1ccccc1
inactive: [1] -54% | [2] -19.9% | [3] -19.8% | [4] 3.15% | [5] -20.9% | [6] -12.7%

Cc1c(C(=O)O)[nH]c2c(Cl)ccc(C)c2c1=O
inactive: [1] -34.2% | [2] -9.15% | [3] 9.5% | [4] -44.5% | [5] 9.8% | [6] 4.75%

NCCN(Cc1ccccc1)C1CC1
inactive: [1] 5.4% | [2] -33.6% | [3] 9.35% | [4] 15.3% | [5] -16.2% | [6] -1.05%

O=C(O)c1cncc(-c2ccccc2)c1
inactive: [1] 38.2% | [2] 30.7% | [3] 23.4% | [4] 14.1% | [5] 3% | [6] 26%

COc1cc(NCC(C#N)C#N)ccc1N=Nc1ccc([N+](=O)[O-])cc1
inactive: [1] 25.9% | [2] 26.4% | [3] 10.5% | [4] 18.8% | [5] 12.7% | [6] 48.9%

C[CH2][Sn]([CH2]C)([O]C(=O)c1ccc(F)cc1)[O][Sn]([CH2]C)([CH2]C)[O]C(=O)c1ccc(F)cc1
inactive: [1] -7.3% | [2] -2.8% | [3] -16.4% | [4] 23.6% | [5] 12.6% | [6] -9.05%

S=C1CC(c2ccccc2)Sc2cc(Cl)ccc2N1 (stereo not drawn)
inactive: [1] -15.5% | [2] -4.35% | [3] 4.9% | [4] 15.6% | [5] -2.45% | [6] -2.95%

Cc1nn(C(=O)CC(=O)Nc2ccc(Cl)cc2)c(C)c1N=Nc1ccccc1F
inactive: [1] -40% | [2] -25.5% | [3] -60.6% | [4] -12.4% | [5] -28.4% | [6] -43%

O=C(C[n+]1ccncc1)c1ccccc1
inactive: [1] -20.8% | [2] -18.7% | [3] -6.35% | [4] -6.25% | [5] -10.2% | [6] 2.65%

COC(=O)C1(O)CC(=O)CCC1c1ccc(OC)cc1 (stereo not drawn)
inactive: [1] 9.75% | [2] -1.35% | [3] -14.8% | [4] -10.3% | [5] -38% | [6] -17.1%

Cc1cn(C2CC(O)C(CO)C2C)c(=O)[nH]c1=O (stereo not drawn)
inactive: [1] -7.45% | [2] -11.8% | [3] -17.2% | [4] 5.4% | [5] -11.8% | [6] -24.9%

CCOC(=O)CC(C)(O)c1ccccc1 (stereo not drawn)
inactive: [1] -12.2% | [2] -0.55% | [3] 23.4% | [4] -17.4% | [5] 12.3% | [6] 0.15%

Cc1ccc(N=Nc2sc(N)nc2-c2ccc(Cl)cc2)cc1
inactive: [1] 28.6% | [2] -2.55% | [3] 35.6% | [4] 39.6% | [5] 17.1% | [6] 62.9%

Cn1ncc2c(=S)[nH]c(=O)[nH]c21
inactive: [1] 3.7% | [2] -0.2% | [3] -1.1% | [4] -4.95% | [5] 1.05% | [6] -0.1%

COc1cccc(CC2C(=O)N=C(NC(C)=O)N2C)c1OC(C)=O (stereo not drawn)
inactive: [1] -35% | [2] -7.4% | [3] -23.6% | [4] -11.7% | [5] -5.65% | [6] -31.2%

CCC(=O)C(CC)c1ccccc1 (stereo not drawn)
inactive: [1] 9.25% | [2] -8% | [3] -4.8% | [4] 2.2% | [5] 4.4% | [6] 4.55%

O=c1c2ccccc2n2n1Cc1ccccc1C2
inactive: [1] 38.1% | [2] 9.1% | [3] -11.5% | [4] 6.95% | [5] 12.2% | [6] 59.4%

CCCCCCCCCCCCCCCc1cc(OC)ccc1S(=O)(=O)O
inactive: [1] 22.6% | [2] 5.8% | [3] 15.9% | [4] 30.9% | [5] 3.1% | [6] 15.6%

C1CCSCCCCCSCCCCCSCCCCCSCC1
inactive: [1] 25.2% | [2] -7.55% | [3] -4.2% | [4] -3.15% | [5] 4.35% | [6] -8.7%

CC(=O)Nc1ccc(N(C)C)cc1Cl
inactive: [1] -24.6% | [2] -17.2% | [3] -13.7% | [4] -17.1% | [5] -1.8% | [6] -16.1%
